Bioassay records from PubChem BioAssay.
Compounds with a hit are over-represented: about 3.5% of the library has one in this group of screens.
MITF primary: blocks human microphthalmia-associated transcription factor. O75030. AlphaScreen MITF homodimerization, bead proximity signal. inhibition, % at 2.6 µM. 650,000 compounds, 0.91% hits. AID 1259374; in the data active = inhibition above about 50%
TEAD-YAP block: TEAD-YAP interaction inhibition | HEK-TIYL cells, TEAD-Gal4/YAP UAS-luciferase luminescence | 640,000 compounds, 1.4% hits | inhibition, % at 9.12 µM; in the data active = inhibition above about 32%
FBW7 act: human FBW7 E3 ligase activation, primary screen; Q969H0; AlphaScreen FBW7–phospho-cyclin E peptide binding, activator screen; normalized activity (activation), % at 26.1 µM; 650,000 compounds, 0.13% hits; in the data active = normalized activity above about 1.9%;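 also: purified mutant Fbw7 with reduced substrate affinity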
GPR151 activ: activates the human receptor GPR151 | AID 1508602 | Q8TDV0 | PathHunter beta-arrestin GPR151 cells, luminescence | 650,000 compounds, 1% hits | activation, % at 11.2 µM; in the data active = activation above about 4.9%
Target sequence (Q8TDV0 whole entry, looked up): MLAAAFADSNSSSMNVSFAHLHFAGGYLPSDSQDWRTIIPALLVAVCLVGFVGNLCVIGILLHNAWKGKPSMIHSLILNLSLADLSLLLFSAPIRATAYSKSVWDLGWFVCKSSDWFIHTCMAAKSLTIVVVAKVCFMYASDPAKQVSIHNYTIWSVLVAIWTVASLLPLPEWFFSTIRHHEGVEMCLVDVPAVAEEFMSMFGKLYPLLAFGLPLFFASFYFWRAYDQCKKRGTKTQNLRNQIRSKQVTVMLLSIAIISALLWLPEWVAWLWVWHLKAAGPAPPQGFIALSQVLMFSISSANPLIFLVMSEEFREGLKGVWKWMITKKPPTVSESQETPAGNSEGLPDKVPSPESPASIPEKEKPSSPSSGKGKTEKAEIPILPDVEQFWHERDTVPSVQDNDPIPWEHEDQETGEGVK
GPR151 conf act: human GPR151 activation, confirmation screen | AID 1508609 | shares compounds with GPR151 activ | GPR151 PathHunter beta-arrestin cells, luminescence, 90 min; % of EA-reagent control over plate median | activation, % at 11.2 µM | 6,700 tested, under 10 active;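 active = mean percent activation across replicates above the confirmation screen cutoff of 4.91%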
GPR119 counter: activates human GPR119 in a GPR151 counter-screen; shares compounds with GPR151 activ; GPR119 PathHunter beta-arrestin cells, luminescence, 90 min; 0 = compound-well median, 100 = enzyme-acceptor control; activation, % at 11.2 µM; 6,700 compounds, 0.3% hits; AID 1508611;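 active = mean percent activation in the counterscreen above 29.09%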;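 also: counterscreen on off-target GPR119 to flag nonselective hits from the GPR151 activator screen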
Each line names hits and unclear results; the compound was inactive in the other large screens (follow-up assays come after a bar, where shown).

CCC(=O)N(CCCN(C)C)c1nc(-c2ccc(Cl)cc2)cs1	GPR151 activ 6.0 | GPR151 conf act inactive | GPR119 counter inactive
Cc1ccc(C)c(-c2cc(C(=O)NN3CCOCC3)c3ccccc3n2)c1	GPR151 activ 5.4 | GPR151 conf act inactive | GPR119 counter inactive
Cc1ccc(NC(=O)N2CCCCC2C)cc1 (stereo not given)	none
COc1ccc(CC(=O)Nc2ccc(N(C)C)c3ccccc23)cc1	GPR151 activ 5.6 | GPR151 conf act inactive | GPR119 counter inactive
CC1=NC2(CCN(C(=O)NC(C)C)CC2)N=C1c1ccccc1	GPR151 activ 9.1 | GPR151 conf act inactive | GPR119 counter inactive
CC(=O)Nc1cc(C)nn1-c1nc2ccccc2[nH]1	none
CC(C)(C)c1ccc(CNC(=O)c2cccc(C(=O)NCc3ccc(C(C)(C)C)cc3)c2)cc1	none
C=CCn1c(/N=C/c2ccc(OC)cc2)nc2ccccc21	GPR151 activ 5.0 | GPR151 conf act inactive | GPR119 counter inactive
O=C(c1ccc(Cl)c(S(=O)(=O)Nc2ccccc2)c1)N1CCCCCC1	none
Cc1nnc(SCC(=O)N2CCC(CO)(CCOc3ccccc3)CC2)s1	none
COc1cccc(C2c3c(oc4ccccc4c3=O)C(=O)N2CCO)c1 (stereo not given)	GPR151 activ 8.0 | GPR151 conf act inactive | GPR119 counter inactive
CC(C)(C)C(=O)Oc1ccc2c(c1)O/C(=C\c1ccncc1)C2=O	none
C#CCn1c(=NC(=O)CN2C(=O)CCC2=O)sc2c(C)cc(C)cc21	GPR151 activ 7.2 | GPR151 conf act inactive | GPR119 counter inactive
COc1cccc(NC(=O)C2C(=O)CN(c3ccccc3)C2=O)c1 (stereo not given)	none
COc1ccc(N2CC(NC(=O)N3CC(C)OC(C)C3)CC2=O)cc1 (stereo not given)	none
OC(c1cccnc1)c1ccc2c(c1)CN(Cc1cccc(Cl)c1)CCO2 (stereo not given)	GPR151 activ 41 | GPR151 conf act inactive | GPR119 counter inactive
COc1ccc(CCNC2CC(=O)N(c3ccccc3)C2=O)cc1 (stereo not given)	GPR151 activ 5.8 | GPR151 conf act inactive | GPR119 counter inactive
COc1cc(OC)cc(-n2nc(C(=O)N3CCCCC3)c3ccccc3c2=O)c1	GPR151 activ 13 | GPR151 conf act inactive | GPR119 counter inactive
COC(=O)c1sccc1NC(=O)/C=C/c1ccc(C)cc1	none
